# Reference: the supplement of paper PMC4709259
# Where a name gives a salt, the structure may show the parent alone. ± gives the standard deviation.
# System: Jurkat
# Assay: cell count relative to DMSO control (fraction of control); higher = more cells (less growth inhibition)
# Settings: 48 h
row,SMILES,cell count
1,Clc1cccc(Cl)c1NC1=NCCN1 [Clonidine·HCl] (concentration: 25 µM),0.224 ± 0.083
2,CC(C)(S)[C@@H](N)C(=O)O [Penicillamine (D-Penicillamine)] (concentration: 25 µM),0.796 ± 0.074
3,CCCN(CCC)CCc1cccc2c1CC(=O)N2 [Ropinirole·HCl] (concentration: 25 µM),0.958 ± 0.1
4,NC(=O)c1cn(Cc2c(F)cccc2F)nn1 [Rufinamide] (concentration: 25 µM),0.803 ± 0.055
5,O=C(O)c1ccc(-n2nc(-c3ccccc3O)nc2-c2ccccc2O)cc1 [Deferasirox] (concentration: 2.5 µM),0.636 ± 0.039
6,COc1cc(C(=O)NS(=O)(=O)c2ccccc2C)ccc1Cc1cn(C)c2ccc(NC(=O)OC3CCCC3)cc12 [Zafirlukast] (concentration: 25 µM),0.381 ± 0.062
7,OCCN1C[C@H](O)[C@@H](O)[C@H](O)[C@H]1CO [Miglitol] (concentration: 25 µM),0.767 ± 0.14
8,CN1CCCC(n2nc(Cc3ccc(Cl)cc3)c3ccccc3c2=O)CC1 (configuration not stated) [Azelastine·HCl] (concentration: 25 µM),0.457 ± 0.02
9,Cc1onc(-c2ccccc2)c1C(=O)N[C@@H]1C(=O)N2[C@@H]1SC(C)(C)[C@@H]2C(=O)O [Oxacillin·Na] (concentration: 25 µM),0.975 ± 0.1
10,CCCCC[C@H](O)/C=C/[C@H]1[C@H](O)CC(=O)[C@@H]1C/C=C\CCCC(=O)O [Dinoprostone] (concentration: 25 µM),0.399 ± 0.11
11,NS(=O)(=O)c1cc(C(=O)O)c(NCc2ccco2)cc1Cl [Furosemide] (concentration: 25 µM),0.249 ± 0.11
12,CC1=C(C(=O)O)N2C(=O)[C@@H](NC(=O)[C@H](N)c3ccc(O)cc3)[C@H]2SC1 [Cefadroxil] (concentration: 25 µM),0.895 ± 0.079
